# Experimental data: PubChem BioAssay
# Values joined by “and” are separate entries in the source; they are usually repeats but may differ in a detail not shown here. Equal values may be shown once. Active and inactive are the calls of the source. Unless noted, how the calls were made is not given here.
# Tests used:
# [1] = tested on: Wnt5a (protein binding on small-molecule microarray); assay: small molecules binding Wnt5a protein – biophysical, small-molecule microarray, 635/667 nm fluorescence, primary screen (AID 1142); conditions: 635 nm fluorescence, higher = more signal;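 further: fluorescence read at 667 nm with signal to noise per printed feature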
# [2] = ATP-based viability of Huh7 replicon cells – cell-based, CellTiter-Glo luminescence, basal, 48 h, cytotoxicity control for HCV replication inhibitor project, primary screen (AID 1143); conditions: higher = more signal, called active from +8 up or from −8 down;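 further: Huh7 hepatoma cells carrying a hepatitis C replication reporter with no stimulus; test concentration not given here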
# [3] = Pseudomonas biofilm growth suppression – PAO1 strain, BacTiter-Glo luminescence, LB-PBS, primary screen (AID 1144); conditions: P. aeruginosa PAO1 biofilm, 12 h, higher = more signal
# [4] = basal CRE-LacZ reporter activity in PC12 – cell-based, unstimulated, primary screen (AID 1145); conditions: no forskolin, luminescence, 4.5 h, higher = more signal, called active from +8 up or from −8 down
# [5] = forskolin-driven CRE-LacZ activity in PC12 – cell-based, CRE-LacZ reporter, forskolin-stimulated, primary screen (AID 1146); conditions: luminescence, 4.5 h, higher = more signal, called active from +8 up or from −8 down;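 further: PC12 cells with 6xCRE LacZ reporter stimulated by forskolin 10 µM; beta-galactosidase reporter signal reflecting CREB driven transcription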
# [6] = target: Streptavidin (Streptomyces avidinii) (UniProt P22629); assay: compounds binding control protein streptavidin – biophysical, small-molecule microarray, 635/667 nm fluorescence, artefact control for SMM compound annotation, primary screen (AID 1147); conditions: higher = more signal;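 further: signal reflects streptavidin binding to arrayed compounds as a control protein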
# Sequence of Streptavidin (Streptomyces avidinii) (P22629 whole entry, looked up): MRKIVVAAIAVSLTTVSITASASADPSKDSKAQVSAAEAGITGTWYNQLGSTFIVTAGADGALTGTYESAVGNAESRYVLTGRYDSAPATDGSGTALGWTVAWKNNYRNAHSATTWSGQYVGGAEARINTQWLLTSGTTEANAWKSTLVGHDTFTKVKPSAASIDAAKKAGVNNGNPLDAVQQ
# [7] = probe aInhba binding on compound microarray – biochemical, small-molecule microarray, 635/667 nm fluorescence, primary screen (AID 1148); conditions: higher = more signal;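 further: score merges 667nm spot fluorescence with signal-to-noise for antibody binding to printed compounds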
# Torsin-1A (Homo sapiens) [8] = target: Torsin-1A (Homo sapiens) (UniProt O14656); assay: TOR1A wild-type binding on microarray – cell lysate, small-molecule microarray, lysate, 635/667 nm, primary screen (AID 1149); conditions: COS7 hTOR1A-WT lysate, 635 nm fluorescence, higher = more signal
# Sequence of Torsin-1A (Homo sapiens) (O14656 whole entry, looked up): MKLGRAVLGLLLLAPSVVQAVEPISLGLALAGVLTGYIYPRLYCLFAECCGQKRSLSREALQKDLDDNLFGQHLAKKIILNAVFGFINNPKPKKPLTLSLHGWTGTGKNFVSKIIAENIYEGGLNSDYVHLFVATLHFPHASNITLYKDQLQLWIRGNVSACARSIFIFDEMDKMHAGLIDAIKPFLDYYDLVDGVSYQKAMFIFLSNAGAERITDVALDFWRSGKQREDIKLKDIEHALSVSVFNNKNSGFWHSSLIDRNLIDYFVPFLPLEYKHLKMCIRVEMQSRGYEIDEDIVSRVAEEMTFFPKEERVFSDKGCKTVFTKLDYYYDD
# Torsin-1A (Homo sapiens) [9] = target: Torsin-1A (Homo sapiens) (UniProt O14656); assay: torsin A mutant lysate binding on microarrays – cell lysate, small-molecule microarray, COS7 lysate, 635/667 nm fluorescence, primary screen (AID 1150); conditions: COS7 hTOR1A mutant lysate, 635 nm fluorescence, higher = more signal;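 further: score pools 667 nm emission and signal to noise measuring lysate protein binding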
# [10] = tested on: Sonic hedgehog protein (Shh); assay: Sonic hedgehog microarray binding compounds – biochemical, small-molecule microarray, 635/667 nm fluorescence, primary screen (AID 1151); conditions: 635 nm fluorescence, higher = more signal;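 further: Shh protein binding to compounds spotted on small-molecule microarray slides; score combines spot fluorescence intensity with signal-to-noise across triplicate slides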
# [11] = optical density shifts of acrAB sulA E. coli – strain DRC41, OD650, 48 h, E. coli filamentation inducer project, primary screen (AID 1152); conditions: higher = more signal, called active from +8 up or from −8 down;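 further: E. coli MC1000 strain DRC41 lacking acrAB efflux pump and sulA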
# [12] = probe aLefty1 binding on compound microarray – biochemical, small-molecule microarray, 635/667 nm fluorescence, primary screen (AID 1153); conditions: higher = more signal;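 further: score merges spot fluorescence with signal-to-noise ratio from the scanned slide images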
# [13] = plasmodial surface anion channel blockers, osmotic lysis – cell-based, P. falciparum Indochina, OD700, 1 h, primary screen (AID 1154); conditions: P. falciparum Indochina infected RBC osmotic lysis, higher = more signal, called active from +8 up or from −8 down
# [14] = plasmodial surface anion channel blockers, osmotic lysis – cell-based, P. falciparum Indochina, OD700, 2 h, primary screen (AID 1155);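 further: lysis reports solute entry through the parasite surface anion channel PSAC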; conditions: P. falciparum Indochina infected erythrocytes, higher = more signal, called active from +8 up or from −8 down
# [15] = changes in parasitized red cell lysis, either direction – P. falciparum Indochina, OD700, 3 h, PSAC antagonist project, primary screen (AID 1156); conditions: P. falciparum-infected erythrocytes, osmotic lysis, higher = more signal, called active from +8 up or from −8 down
# [16] = plasmodial surface anion channel blockers, osmotic lysis – cell-based, P. falciparum Indochina, OD700, 18 h, primary screen (AID 1157); conditions: P. falciparum Indochina infected erythrocytes, osmotic lysis OD700, 18 h; higher = more signal, called active from +8 up or from −8 down
# [17] = S6 kinase pathway phospho-S6 level changes – cell-based, A549, cytoblot, luminescence, serum-stimulated, primary screen (AID 1158); conditions: 5 h, higher = more signal;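 further: serum-stimulated A549 lung adenocarcinoma cells; signal is phosphorylated S6 detected by cytoblot immunostaining with HRP secondary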
# [18] = target: NADPH oxidase 2 (Homo sapiens) (UniProt P04839); assay: compounds shifting NOX2 Amplex Red fluorescence – cell-based, HEK293-NOX2, PMA-stimulated, NOX inhibitor project, primary screen (AID 1159); conditions: 45 min, higher = more signal, called active from +8 up or from −8 down; further: test concentration not given here
# Sequence of NADPH oxidase 2 (Homo sapiens) (P04839 whole entry, looked up): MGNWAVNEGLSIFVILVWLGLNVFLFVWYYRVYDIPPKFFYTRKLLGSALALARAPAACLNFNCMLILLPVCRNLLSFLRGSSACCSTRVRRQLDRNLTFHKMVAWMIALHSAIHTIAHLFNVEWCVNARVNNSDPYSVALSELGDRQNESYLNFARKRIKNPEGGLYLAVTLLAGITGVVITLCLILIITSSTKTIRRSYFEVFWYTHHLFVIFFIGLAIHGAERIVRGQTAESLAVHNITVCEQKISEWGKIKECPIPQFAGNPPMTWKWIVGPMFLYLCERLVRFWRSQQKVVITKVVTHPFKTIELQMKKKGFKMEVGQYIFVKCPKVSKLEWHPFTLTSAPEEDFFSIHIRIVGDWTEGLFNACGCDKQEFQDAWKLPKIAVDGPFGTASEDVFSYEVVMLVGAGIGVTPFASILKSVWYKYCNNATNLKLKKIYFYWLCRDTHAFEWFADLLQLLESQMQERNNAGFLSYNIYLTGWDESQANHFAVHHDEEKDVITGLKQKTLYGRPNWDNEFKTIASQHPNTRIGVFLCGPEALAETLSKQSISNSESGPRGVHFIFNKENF
# [19] = target: NADPH oxidase 4 (Homo sapiens) (UniProt Q9NPH5); assay: compounds shifting NOX4 Amplex Red fluorescence – cell-based, HEK293-NOX4, tetracycline-induced, NOX inhibitor project, primary screen (AID 1160); conditions: HEK293-NOX4, Amplex Red H2O2 fluorescence, 45 min; higher = more signal, called active from +8 up or from −8 down
# Sequence of NADPH oxidase 4 (Homo sapiens) (Q9NPH5 whole entry, looked up): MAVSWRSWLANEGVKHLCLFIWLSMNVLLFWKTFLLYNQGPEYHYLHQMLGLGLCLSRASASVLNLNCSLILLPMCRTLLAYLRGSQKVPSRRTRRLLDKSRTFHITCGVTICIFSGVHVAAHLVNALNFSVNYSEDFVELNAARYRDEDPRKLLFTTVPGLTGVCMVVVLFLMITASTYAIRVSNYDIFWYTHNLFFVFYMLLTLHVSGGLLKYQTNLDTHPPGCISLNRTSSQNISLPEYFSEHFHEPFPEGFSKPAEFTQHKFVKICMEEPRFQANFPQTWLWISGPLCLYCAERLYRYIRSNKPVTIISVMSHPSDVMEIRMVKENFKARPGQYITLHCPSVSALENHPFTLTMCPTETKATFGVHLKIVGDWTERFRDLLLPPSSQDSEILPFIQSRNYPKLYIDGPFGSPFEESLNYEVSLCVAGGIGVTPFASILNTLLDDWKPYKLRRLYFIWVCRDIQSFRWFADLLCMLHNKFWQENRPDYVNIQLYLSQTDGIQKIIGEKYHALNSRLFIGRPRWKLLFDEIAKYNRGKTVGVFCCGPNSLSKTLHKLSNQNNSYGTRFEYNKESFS
# [20] = target: NADPH oxidase 5 (Homo sapiens) (UniProt Q96PH1); assay: compounds shifting NOX5 Amplex Red fluorescence – cell-based, HEK293-NOX5, NOX inhibitor project, primary screen (AID 1161); conditions: HEK293-NOX5, ionomycin, 45 min, higher = more signal
# Sequence of NADPH oxidase 5 (Homo sapiens) (Q96PH1 whole entry, looked up): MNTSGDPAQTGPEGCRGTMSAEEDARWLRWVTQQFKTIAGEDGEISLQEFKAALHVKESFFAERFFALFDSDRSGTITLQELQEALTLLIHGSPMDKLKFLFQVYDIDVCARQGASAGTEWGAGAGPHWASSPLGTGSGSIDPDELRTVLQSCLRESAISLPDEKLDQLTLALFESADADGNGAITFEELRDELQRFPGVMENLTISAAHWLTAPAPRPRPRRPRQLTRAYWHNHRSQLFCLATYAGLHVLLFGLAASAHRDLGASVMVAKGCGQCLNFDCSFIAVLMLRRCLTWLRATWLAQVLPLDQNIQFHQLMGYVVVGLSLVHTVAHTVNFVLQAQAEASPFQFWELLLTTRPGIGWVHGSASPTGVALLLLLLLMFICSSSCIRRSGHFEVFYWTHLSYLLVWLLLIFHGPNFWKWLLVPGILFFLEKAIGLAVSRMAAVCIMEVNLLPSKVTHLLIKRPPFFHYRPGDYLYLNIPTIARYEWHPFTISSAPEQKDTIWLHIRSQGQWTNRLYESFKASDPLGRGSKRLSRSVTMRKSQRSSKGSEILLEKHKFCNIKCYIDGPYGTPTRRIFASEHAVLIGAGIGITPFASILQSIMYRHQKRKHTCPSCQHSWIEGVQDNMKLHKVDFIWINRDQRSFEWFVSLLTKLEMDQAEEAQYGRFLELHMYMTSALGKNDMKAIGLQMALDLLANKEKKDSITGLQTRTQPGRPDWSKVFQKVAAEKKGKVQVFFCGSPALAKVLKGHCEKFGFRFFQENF
Structure (SMILES),composite z-score [1],z-score [2],z-score [3],z-score [4],z-score [5],composite z-score [6],composite z-score [7],composite z-score (Torsin-1A (Homo sapiens) [8]),composite z-score (Torsin-1A (Homo sapiens) [9]),composite z-score [10],z-score [11],composite z-score [12],z-score [13],z-score [14],z-score [15],z-score [16],z-score [17],z-score [18],z-score [19],z-score [20]
CCN1C(=O)[C@H]2[C@H]3[C@H](O)[C@H](O)CC(=NOC)[C@@H]3CC[C@H]2C1=O,-0.254,0.359 (inactive),-1.16 (inactive),-1.12 (inactive),-0.154 (inactive),-0.125,-0.0762,-0.477,-0.115,-0.13,-0.589 (inactive),-0.0654,0.637 (inactive),0.628 (inactive),0.47 (inactive),0.269 (inactive),0.815,-0.0884 (inactive),0.545 (inactive),-0.274
C[N+](C)(C)CCCCCCNC(=O)[C@@H]1C[C@@H]2C(=O)N[C@@H](CCCC[N+](C)(C)C)C(=O)N2[C@@H]1c1ccc(O)cc1,0.107 and -0.0086,0.0047 (inactive) and 0.0071 (inactive),-0.424 (inactive) and -0.439 (inactive),-0.532 (inactive) and -1.08 (inactive),-1.2 (inactive) and 0.128 (inactive),-0.392 and -0.129,-0.128 and -0.0375,0.854 and -0.609,0.0983 and -0.498,1.61 and 2.12,0.877 (inactive) and 0.123 (inactive),-0.0011 and -0.149,0.973 (inactive) and 1.9 (inactive),0.106 (inactive) and 0.554 (inactive),-0.0454 (inactive) and 0.0605 (inactive),-0.115 (inactive) and 0.375 (inactive),-0.336 and -0.254,-0.441 (inactive) and -0.988 (inactive),0.105 (inactive) and -0.431 (inactive),0.58 and -0.839
C=CCN(C(=O)C(c1cccs1)N(C(=O)/C=C\C(=O)O)c1c(Cl)cccc1CO)c1ccc(OC)cc1 (stereo not given),-0.57 and -0.644,-0.266 (inactive) and 0.28 (inactive),0.894 (inactive),-0.895 (inactive) and -0.346 (inactive),-0.569 (inactive) and 0.595 (inactive),-1.33 and -0.327,-0.336 and -0.0209,-2.86 and -0.746,-1.96 and -2.42,-1.64 and -0.676,1.42 (inactive) and -0.536 (inactive),0.188 and 0.207,-0.363 (inactive) and 2.52 (inactive),-1.53 (inactive) and 0.102 (inactive),-0.806 (inactive) and -0.455 (inactive),-1.39 (inactive) and 0.0841 (inactive),0.312 and 0.429,-0.102 (inactive) and -0.012 (inactive),-1.08 (inactive) and -1.05 (inactive),0.145 and 0.141
C=CCN(C(=O)C(c1cccs1)N(C(=O)/C=C\C(=O)O)c1c(Cl)cccc1CO)C(C)(C)C (stereo not given),-1.15 and -1.26,0.389 (inactive) and 0.124 (inactive),0.933 (inactive) and 1.26 (inactive),0.325 (inactive) and 0.471 (inactive),-0.386 (inactive) and -0.514 (inactive),-1.61 and -1.09,-0.341 and -0.164,-3.44 and -4.12,-3.15 and -2.91,-1.98 and -2.58,-0.773 (inactive) and -1.1 (inactive),0.045 and 0.192,0.294 (inactive) and 0.153 (inactive),-0.0344 (inactive) and -0.313 (inactive),-0.741 (inactive) and -0.659 (inactive),-0.134 (inactive) and -0.0608 (inactive),-0.483 and -0.409,0.239 (inactive) and 0.261 (inactive),-0.827 (inactive) and -0.628 (inactive),-0.328 and 0.528
CCOC(=O)NN=C1C[C@@H](O)[C@@H](O)[C@@H]2[C@@H]3C(=O)N(Cc4ccccc4)C(=O)[C@@H]3CC[C@@H]12,-0.0099,0.162 (inactive),-0.0519 (inactive),0.52 (inactive),0.0513 (inactive),-0.199,-0.178,0.832,0.304,0.773,-2.78 (inactive),-0.641,1.04 (inactive),0.628 (inactive),0.979 (inactive),0.403 (inactive),-0.154,-0.6 (inactive),-0.393 (inactive),-0.365
CO[C@@H]1COC(=O)CC=C[C@H](C)[C@@H](NS(=O)(=O)c2ccc(C)cc2)COC(=O)CC=C[C@@H]1C,0.123 and 0.0913,-0.142 (inactive) and -0.867 (inactive),-0.675 (inactive) and -1.19 (inactive),-0.743 (inactive) and 0.42 (inactive),-0.881 (inactive) and 0.764 (inactive),0.167 and 0.162,-0.159 and -0.179,0.318 and 2.3,0.505 and 1.55,1.43 and 2.1,0.578 (inactive) and 0.567 (inactive),-0.186 and 0.0492,0.614 (inactive) and 0.595 (inactive),0.281 (inactive) and -0.12 (inactive),-0.153 (inactive) and 0.571 (inactive),0.401 (inactive) and 0.367 (inactive),-0.3 and -0.484,0.0381 (inactive) and 0.541 (inactive),0.724 (inactive) and 0.493 (inactive),0.423 and 0.277
CO[C@H]1COC(=O)[C@H](C)NC(=O)CC=C[C@@H](C)[C@H](OC)COC(=O)CC=C[C@@H]1C,0.155,0.0447 (inactive),-0.506 (inactive),1.51 (inactive),-0.41 (inactive),0.14,-0.237,1.85,1.81,1.62,0.343 (inactive),-0.149,-0.0029 (inactive),0.147 (inactive),0.597 (inactive),-0.0165 (inactive),-0.248,1.45 (inactive),-1.65 (inactive),-0.796
C=CCN(CCCC)C(=O)C(c1cccs1)N(CCOCCO)C(=O)/C=C\C(=O)O (stereo not given),-0.582 and -0.146,-0.259 (inactive) and -0.0074 (inactive),-0.801 (inactive) and -0.86 (inactive),-0.891 (inactive) and 0.0564 (inactive),-0.43 (inactive) and -0.359 (inactive),-0.915 and -0.578,-0.0313 and -0.0791,-0.289 and 0.536,1.73 and -0.144,-0.127 and -0.197,1.59 (inactive) and 1.84 (inactive),-0.275 and -0.127,-0.0592 (inactive) and -0.28 (inactive),-0.832 (inactive) and -0.75 (inactive),-0.114 (inactive) and 0.0221 (inactive),-1.22 (inactive) and -1.27 (inactive),1.05 and 1.65,0.0943 (inactive) and 0.209 (inactive),-0.73 (inactive) and -0.71 (inactive),0.465 and -0.0314
COC(=O)[C@H](C)NC(=O)CCC1CC(OC(=O)NCCc2ccc(F)cc2)CC2(CCCC(COC(=O)NCCCN3CCCC3=O)O2)O1 (stereo not given in full),0.29,-0.959 (inactive),0.0154 (inactive),-0.704 (inactive),0.597 (inactive),0.953,0.117,0.273,0.268,1.07,-0.184 (inactive),-0.294,-0.798 (inactive),-0.744 (inactive),1.05 (inactive),0.298 (inactive),0.244,1.32 (inactive),0.113 (inactive),-0.0138
COC(=O)C1=C(C)N(Cc2ccccc2)[C@]23O[C@](C(=O)OC)(C(=O)N2[C@@H]1c1ccccc1)[C@@H](c1ccccc1)[C@@H]3C(=O)c1ccccc1,0.216 and 0.0881,-3.24 (inactive) and 0.14 (inactive),-0.137 (inactive),0.751 (inactive) and 0.29 (inactive),-1.08 (inactive) and -0.186 (inactive),0.454 and 0.377,-0.0736 and -0.119,0.388 and 0.241,0.392 and 0.308,0.229 and 0.599,-1.1 (inactive) and 0.116 (inactive),-0.145 and -0.193,1.17 (inactive) and 0.647 (inactive),-0.645 (inactive) and 0.238 (inactive),0.372 (inactive) and 0.467 (inactive),-1.38 (inactive) and 0.0752 (inactive),1.39 and 0.0227,2.38 (inactive) and 0.648 (inactive),0.856 (inactive) and 0.876 (inactive),2.66 and 1.46
C=CCN(CCCC)C(=O)C(c1cccs1)N(C(=O)/C=C\C(=O)O)c1c(Cl)cccc1CO (stereo not given),-1.57 and -1.27,0.665 (inactive) and 0.504 (inactive),-0.428 (inactive) and 0.0609 (inactive),-0.761 (inactive) and 0.329 (inactive),0.325 (inactive) and -0.167 (inactive),-1.55 and -0.309,-0.38 and -0.186,-4.75 and -2.7,-3.62 and -2.89,-1.48 and -1.63,0.518 (inactive) and 0.0558 (inactive),-0.148 and -0.0099,0.111 (inactive) and 0.897 (inactive),-0.0165 (inactive) and -0.14 (inactive),-0.38 (inactive) and 0.0904 (inactive),0.113 (inactive) and 0.283 (inactive),1.21 and 0.596,0.148 (inactive) and 0.256 (inactive),-0.319 (inactive) and -0.507 (inactive),0.16 and 0.227
